The record followed here is PubChem BioAssay AID1307 (SRMLSC, 2008).

The whole screen tested about 1,200 compounds, of which fewer than 10 were called active. A selection follows. Entries with a potency or affinity are not part of this list. Unmarked numbers belong to inactive results.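 How the source made its calls: active means inhibition reaching a set limit at one or more tested concentrations; inactive means inhibition under that limit at every dose.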

A short description of the assay: RAM pathway signaling blockade in S. cerevisiae – dose response (AID 1307).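 Further: 0% = DMSO vehicle wells and 100% = 10 µM 1-NA-PP1 control; higher inhibition means more yeast growth since RAM block rescues cells from 5-FOA.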 The following applies: S. cerevisiae RAM network URA3 reporter, 5-FOA growth OD615, active compounds read high, yeast express analog-sensitive mutant Cbk1 kinase; at 100 µM unless noted.
On to `CCCCc1ccc(-c2csc(/C(C#N)=C/c3ccc(C)o3)n2)cc1`, for which the max inhibition is 4.24%.

On to `CCC(C)c1ccc(NC(=S)NCc2ccccc2OC)cc1` (stereo unspecified), for which the max inhibition was 5.65%.

Consider `CCCCC(=O)Nc1ccccc1C(=O)OCC(=O)c1ccc2c(c1)OCCO2`, for which the max inhibition is 2.31% [at 0.196 µM].

With `CCOC(=O)N1CCC(N(CCN(C)C)C(=S)Nc2cccc(SC)c2)CC1`, the max inhibition was 2.41% [at 0.782 µM].

Consider `CCCN(CCC)c1nc2ccccc2nc1C(C#N)C(=O)OC(C)COC` (stereo unspecified), for which the max inhibition is 2.6%.

For `Cc1ccc(-c2ccc(C(=O)NCc3ccccc3)o2)c2ccccc12`, the max inhibition is 3.65%.

Turning to `CC(C)Oc1cccc(C(=O)NC(=S)Nc2cccc(C(F)(F)F)c2)c1`, the max inhibition is 2.41% [at 0.782 µM].

For `O=C(CN(C(=O)CSc1nnc(COc2ccccc2)o1)c1ccc(F)cc1)NC1CCCC1`, the max inhibition is 2.82%.

Consider `Cc1ccccc1OCCC(=O)Nc1cccc(S(=O)(=O)Nc2ccccc2Cl)c1`, for which the max inhibition is 2.67% [at 0.196 µM].

As for `O=S(=O)(NCCSCc1ccc(Cl)cc1Cl)c1ccc2c(c1)OCCO2`, the max inhibition is 2.05% [at 12.5 µM].

With `CCCCCOP(=O)(OCCCCC)C1(NS(=O)(=O)c2ccccc2)C=CC(=O)c2ccccc21` (stereo unspecified), the max inhibition was 2.83%.

`COc1ccccc1OCC(=O)Nc1ccc(CSc2ccccc2)cc1C`: the max inhibition is 1.56% [at 25 µM].

As for `Cc1ccc(-n2c(SCC(=O)Nc3cccc(S(=O)(=O)NC4=NCCCCC4)c3)nc3ccccc3c2=O)cc1C`, the max inhibition is 11%.

For the molecule `CC(C)=CCC/C(C)=C/Cc1c(O)ccc(C(=O)/C=C/c2ccc(O)cc2)c1O`, the max inhibition is 5.39%.

Consider `CCOc1ccc2nc(SCC(=O)c3ccccc3)sc2c1`, for which the max inhibition was 3% [at 0.196 µM].

As for `COc1ccc(/C=C2\SC(=S)N(CC(=O)OCC(=O)Nc3ccc([N+](=O)[O-])cc3OC)C2=O)cc1`, the max inhibition is 8.9%.

Take `C=CCc1cccc(/C=N/NC(=O)C(C)Nc2ccc(C)cc2)c1O` (stereo unspecified): the max inhibition is 2.46% [at 0.782 µM].

In the case of `CCOc1cccc(-c2csc(C3COc4ccccc4O3)n2)c1` (stereo unspecified), the max inhibition was 5.04% [at 50 µM].

Turning to `COc1ccc2c(C)cc(SCC(=O)c3ccc4c(c3)OCO4)nc2c1`, the max inhibition was 4.01%.

For `FC(F)(F)c1nc(N2CCN(c3ccccc3)CC2)nc2c1CCCCC2`, the max inhibition is 3.63%.

For `CCOC(=O)c1c(C)[nH]c(C)c1C(=O)COC(=O)/C=C/c1ccc(Cl)cc1`, the max inhibition is 2.07% [at 0.391 µM].

Regarding `CCSC1=N/C(=C\c2ccc(-c3ccccc3[N+](=O)[O-])o2)C(=O)S1`, the max inhibition is 5.47% [at 25 µM].

In the case of `CC1CCCN(C(=O)C(C)Sc2nc(-c3ccccc3)cc(C(F)(F)F)n2)C1` (stereo unspecified), the max inhibition was 3.6% [at 25 µM].

In the case of `CCc1ccc(OCC(=O)N2c3ccccc3CCc3ccccc32)cc1`, the max inhibition was 2.64% [at 3.125 µM].

As for `Fc1ccc(CSc2nnc(Cc3sc(-c4ccccc4)nc3-c3ccccc3)o2)cc1`, the max inhibition was 5.66%.

Consider `O=C(Nc1ccccc1)C1=C[C@H](C2CCCCC2)C[C@H](OCc2ccc(CO)cc2)O1`, for which the max inhibition was 4.12%.

As for `CCCNS(=O)(=O)c1ccc(CCC(=O)Nc2cc(Cl)ccc2Oc2ccccc2)cc1`, the max inhibition is 1.73%.

As to `Cc1cccc(NC(=O)/C(C#N)=C/c2ccc(Sc3ccccc3)o2)c1C`, the max inhibition was 10.5%.

As to `CC(C)Oc1ccccc1OCCCCn1cnc2ccccc2c1=O`, the max inhibition is 2.35% [at 6.25 µM].

Turning to `Cc1ccc(-c2csc(N(CC3CCCO3)C(=O)c3ccco3)n2)cc1` (stereo unspecified), the max inhibition is 1.93% [at 12.5 µM].

`OCCNc1nc(SCc2ccccc2)nc2sc3c(c12)CCC3`: the max inhibition was 1.56% [at 3.125 µM].

Consider `Cc1cc(NC(=O)CSc2nc3ccsc3c(=O)n2Cc2ccccn2)n[nH]1`, for which the max inhibition is 2.41% [at 12.5 µM].

As for `COC(=O)c1cc2c(ccn2-c2ccc(F)cc2)n1Cc1ccc(OC)cc1`, the max inhibition was 5.52% [at 50 µM].

For the molecule `CCC1(C)CC(CCNS(=O)(=O)c2ccc(C)cc2)(c2ccc(C)cc2)CCO1` (stereo unspecified), the max inhibition is 3.04%.

As to `Cn1c(N=Nc2ccc(N3CCOCC3)cc2)[n+](C)c2ccccc21`, the max inhibition is 25%.

For `Cc1ccc(SCCNC(=S)Nc2ccc(C)c(C)c2)cc1`, the max inhibition was 4.41% [at 12.5 µM].

For `Brc1ccc(CSc2nnc(Cc3c[nH]c4ccccc34)o2)cc1`, the max inhibition is 3.66%.

With `CCOCCOC(=O)C(C)Oc1ccc(Oc2nc(Cl)ccc2Cl)cc1` (stereo unspecified), the max inhibition is 2.21% [at 25 µM].

Regarding `CCOc1nc(-c2ccccc2)ccc1-c1noc(COc2ccccc2)n1`, the max inhibition is 3.61% [at 50 µM].

As for `Cc1ccccc1OCC(=O)OCC(=O)c1ccc(OCc2ccccc2)cc1`, the max inhibition is 4.85% [at 50 µM].

Consider `COc1ccccc1C(NC(=O)C1CCCCC1)c1c(O)ccc2ccccc12` (stereo unspecified), for which the max inhibition is 5.27%.

On to `CCCCC1(Cc2cccc([N+](=O)[O-])c2)C(=O)N(c2ccccc2)N(c2ccccc2)C1=O`, for which the max inhibition was 4.01% [at 50 µM].

As for `O=C(COC(=O)CCCNC(=O)c1ccc(Cl)cc1)Nc1cc(Cl)c(Cl)cc1Cl`, the max inhibition is 3.97% [at 50 µM].

Turning to `COc1ccc(C(=O)/C=C/Nc2ccc(S(=O)(=O)Nc3ncccn3)cc2)cc1`, the max inhibition was 7.67%.

Take `CCCCOc1ccc(S(=O)(=O)Nc2cc(OC)ccc2OC)cc1`: the max inhibition was 3.71% [at 25 µM].

On to `COc1cc2c(=O)n(Cc3ccco3)c(=O)n(CC(=O)c3ccc(Br)cc3)c2cc1OC`, for which the max inhibition was 3.72% [at 0.196 µM].

As for `Cc1ccc(SCC(=O)Nc2ccc(F)cc2[N+](=O)[O-])cc1C`, the max inhibition is 2.24%.

As to `COc1cc(/C=N/Nc2ccc(Cl)cc2)ccc1OC(=O)c1cccs1`, the max inhibition was 2.6% [at 0.391 µM].

As to `COc1ccc(-c2nc(-c3ccc(O)cc3O)cs2)cc1OC`, the max inhibition was 5.02% [at 3.125 µM].

For the molecule `CCOC(=O)c1cc(C#N)c(Oc2cccc(C(F)(F)F)c2)nc1-c1ccccc1`, the max inhibition was 2.36%.

Take `CC(=O)Nc1ccc(-c2cc(-c3ccc(NC(C)=O)cc3)nc(-c3ccc(NC(C)=O)cc3)n2)cc1`: the max inhibition is 13.5%.
